The AC50 is the midpoint of the concentration-response curve, whichever way the signal moves.

Consider seven compounds from PubChem BioAssay (EPA / NIEHS).

The structures appear in SMILES notation. Active and inactive are the calls of the source. Rule for the calls: active = hit-call score of the fitted dose curve at least 0.9, where 1 is the maximum; inactive = score below 0.9.

Assay [1] in a line: APR_HepG2_CellCycleArrest_1hr: Apredica 1-hour HepG2 Assay for Cell Cycle Arrest (AID 2282666). The note with it: high-content imaging, actives raise or lower the signal. A digest of the protocol: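 Cell cycle arrest scored from nuclear DNA content (Hoechst 33342) using high-content imaging of fixed HepG2 cells after 1 h treatment across 0.39–200 uM, in duplicate. Gain or loss fitted relative to 0.5% DMSO.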

The nature of assay [2]: APR_HepG2_CellLoss_1hr: Apredica 1-hour HepG2 Assay for Cell Loss (AID 2282668).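 Note: curves fitted both ways against DMSO so gain or loss of cells counts.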 The note with it: high-content imaging. A digest of the protocol:
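Cell number comes from high-content imaging of Hoechst-labelled nuclei in fixed HepG2 cells. Cells were exposed for 1 h to ten concentrations from 0.39 to 200 uM in 0.5% DMSO. Gain or loss was fitted against DMSO controls.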

Assay [3] in a line: APR_HepG2_NuclearSize_1hr: Apredica 1-hour HepG2 Assay for Nuclear Size (AID 2282670). The note with it: high-content imaging, actives raise or lower the signal. A digest of the protocol: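 Nuclear size measured by high-content imaging of Hoechst 33342 nuclear stain after formaldehyde fixation; human HepG2 line exposed 1 hr to compounds at 0.39–200 uM in 0.5% DMSO, with bidirectional curve fitting relative to DMSO.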

Assay [4] can be described thus: APR_HepG2_p53Act_1hr: Apredica 1-hour HepG2 Assay for p53 Activation (AID 2282671). The note with it: high-content imaging, actives raise or lower the signal. The procedure, abridged: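 After 1 h exposure (0.39–200 uM, 0.5% DMSO final, duplicates), fixed HepG2 cells were labelled with anti-p53 antibody plus Hoechst nuclear stain. Fluorescence quantified by automated 20x imaging; changes fitted in both directions against DMSO.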

Assay [5] is described as follows: APR_HepG2_MitoticArrest_1hr: Apredica 1-hour HepG2 Assay for Mitotic Arrest (AID 2282672). The note with it: high-content imaging, actives raise or lower the signal. A digest of the protocol: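 Ten-point concentration series (0.39 to 200 uM, duplicates, 0.5% v/v DMSO) applied to human HepG2 liver cells for 1 hr. High-content imaging of phospho-histone H3 and Hoechst-stained nuclei after fixation and permeabilization; DMSO-normalised bidirectional fit.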

Assay [6] can be described thus: APR_HepG2_MitoMembPot_1hr: Apredica 1-hour HepG2 Assay for Mitochondrial Membrane Potential (AID 2282675). Conditions: imaging, actives raise or lower the signal. The procedure, abridged:
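Mitochondrial membrane potential read as MitoTracker Red CMXRos intensity by automated imaging of fixed HepG2 cells. Dye at 250 nM for 30 min pre-fixation; compounds 0.39 to 200 uM for 1 hour, duplicate wells, 0.5% DMSO.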

Assay [7] in a line: APR_HepG2_CellCycleArrest_24hr: Apredica 24-hour HepG2 Assay for Cell Cycle Arrest (AID 2282905).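 Note: cell cycle arrest scored as ratio of 2N to 4N nuclear DNA content.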 The note with it: imaging, actives raise or lower the signal. A digest of the protocol:
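Step one: dose HepG2 with test compounds, 0.39–200 uM, 0.5% DMSO, 24 hr. Step two: fix, permeabilize, stain nuclei with Hoechst 33342. Step three: image six fields per well at 20x, quantify DNA content, fit bidirectionally relative to DMSO.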

The nature of assay [8]: APR_HepG2_StressKinase_1hr: Apredica 1-hour HepG2 Assay for Stress Kinase (AID 2282906). Conditions: HepG2 stress kinase (phospho-c-Jun) imaging, actives raise or lower the signal. A digest of the protocol:
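High-content imaging of phospho-c-Jun immunostaining (with Hoechst nuclear identification) after a 1 h exposure of HepG2 cells to 10 concentrations from 0.39 to 200 uM, final DMSO 0.5%. Fitted bidirectionally against DMSO.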

Assay [9] is described as follows: APR_HepG2_NuclearSize_24hr: Apredica 24-hour HepG2 Assay for Nuclear Size (AID 2282907). The note with it: high-content imaging, actives raise or lower the signal. The procedure, abridged: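 After fixation and permeabilization, 24-hr-treated HepG2 cells were stained with Hoechst 33342 and imaged on an ArrayScan (20x). Doses spanned 0.39–200 uM in duplicate. Nuclear diameter changes in either direction were fitted relative to 0.5% DMSO controls.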

A short description of assay [10]: APR_HepG2_CellLoss_24hr: Apredica 24-hour HepG2 Assay for Cell Loss (AID 2282908).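 For AC50: fit in both directions so a hit may be cell loss or gain.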 The note with it: high-content imaging. A digest of the protocol:
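Duplicate wells received compound at ten concentrations (0.39–200 uM; final DMSO 0.5% v/v). After fixation with formaldehyde, nuclei stained with Hoechst 33342 were imaged at 20x. Loss or gain of cell count was fitted relative to DMSO controls.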

Assay [11] can be described thus: APR_HepG2_MicrotubuleCSK_24hr: Apredica 24-hour HepG2 Assay for Microtubule CSK Stabilty (AID 2282909). Conditions: HepG2 microtubule cytoskeleton imaging, actives raise or lower the signal. The procedure, abridged: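 Microtubule stability is scored from tubulin immunofluorescence in fixed HepG2 cells imaged at 20x. Cells receive ten compound concentrations up to 200 uM for 24 h; taxol and DMSO serve as positive and negative controls.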

Assay [12] in a line: APR_HepG2_MitoticArrest_24hr: Apredica 24-hour HepG2 Assay for Mitotic Arrest (AID 2282910). The note with it: high-content imaging, actives raise or lower the signal. The procedure, abridged:
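HepG2, 24 hr dosing, 0.39–200 uM, 0.5% DMSO final. Formaldehyde-fixed, Triton-permeabilised, anti-phospho-histone H3 plus Hoechst. ArrayScan imaging at 20x; bidirectional fit vs DMSO baseline.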

A short description of assay [13]: APR_HepG2_MitoMembPot_24hr: Apredica 24-hour HepG2 Assay for Mitochondrial Membrane Potential (AID 2282911). Conditions: imaging, actives raise or lower the signal. The procedure, abridged: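 Mitochondrial membrane potential imaged via MitoTracker Red CMXRos (250 nM, 30 min pre-fixation) in fixed HepG2 cells with Hoechst nuclear identification. Ten concentrations 0.39–200 uM, 24 h treatment, 0.5% DMSO; CCCP as positive control.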

Assay [14] is described as follows: APR_HepG2_MitoMass_24hr: Apredica 24-hour HepG2 Assay for Mitochondrial Mass (AID 2282912). The note with it: high-content imaging, actives raise or lower the signal. A digest of the protocol: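 Readout: fluorescence of MitoTracker Red CMXRos (250 nM, added 30 min pre-fixation) in fixed HepG2 cells imaged by HCS. Exposure lasted 24 hr at 0.39–200 uM; increases and decreases were both fitted relative to DMSO.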

Assay [15] can be described thus: APR_HepG2_p53Act_24hr: Apredica 24-hour HepG2 Assay for p53 Activation (AID 2282913).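 Note: p53 protein immunofluorescence averaged per cell in HepG2 with Hoechst nuclei.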 Conditions: high-content imaging, actives raise or lower the signal. The procedure, abridged: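 Fluorescence imaging of formaldehyde-fixed HepG2 cells labelled for p53 and with Hoechst, 24 h after dosing (0.39–200 uM, duplicate wells, 0.5% v/v DMSO). Signal fitted in both directions relative to DMSO.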

Assay [16] in a line: APR_HepG2_CellCycleArrest_72hr: Apredica 72-hour HepG2 Assay for Cell Cycle Arrest (AID 2282914). Conditions: high-content imaging, actives raise or lower the signal. The procedure, abridged: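 Read-out: nuclear DNA content from Hoechst 33342 high-content imaging (20x, six fields/well) after 3.7% formaldehyde fixation, fitted bidirectionally against DMSO. Treatment was 72 h in HepG2, ten concentrations 0.39–200 uM, duplicate, 0.5% DMSO.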

Assay [17] is described as follows: APR_HepG2_CellLoss_72hr: Apredica 72-hour HepG2 Assay for Cell Loss (AID 2282915). Conditions: high-content imaging. The procedure, abridged: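 HepG2 cells exposed 72 h to compound at 0.39–200 uM (10 concentrations, duplicate) in 0.5% DMSO. Fixed with 3.7% formaldehyde and Hoechst 33342-stained. Imaged at 20x; nuclear count gives cell number, fitted bidirectionally versus DMSO.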

Assay [18] in a line: APR_HepG2_MicrotubuleCSK_1hr: Apredica 1-hour HepG2 Assay for Microtubule CSK Stabilty (AID 2282669). The note with it: HepG2 microtubule cytoskeleton imaging, actives raise or lower the signal. The procedure, abridged: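 Alpha-tubulin immunofluorescence, imaged by automated high-content microscopy with Hoechst nuclear segmentation, measured cytoskeletal change after 1 h dosing of HepG2 at 0.39–200 uM in 0.5% DMSO. Activity fitted in both directions relative to DMSO.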

Assay [19] can be described thus: APR_HepG2_P-H2AX_1hr: Apredica 1-hour HepG2 Assay for H2AX Phosphorylation (AID 2282673). The note with it: high-content imaging, actives raise or lower the signal. A digest of the protocol:
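Phospho-H2A.x immunofluorescence (1:200, FITC secondary) plus Hoechst nuclear stain, quantified by high-content imaging in HepG2 after 1 hr compound exposure. Ten concentrations, 0.39 to 200 uM, in duplicate with 0.5% DMSO; fit both directions against DMSO.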

Assay [20] in a line: APR_HepG2_MitoMass_1hr: Apredica 1-hour HepG2 Assay for Mitochondrial Mass (AID 2282674). The note with it: high-content imaging, actives raise or lower the signal. A digest of the protocol:
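Mitochondrial mass is taken from MitoTracker Red CMXRos (250 nM, 30 min, pre-fixation) fluorescence imaged at 20x in HepG2 cells. Exposure lasted 1 hr across ten concentrations, 0.39 to 200 uM, 0.5% DMSO; DMSO baseline, bidirectional fitting.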

`CCC(CC)Nc1c([N+](=O)[O-])cc(C)c(C)c1[N+](=O)[O-]`: the call in assay [1], in assay [2], in assay [3], in assay [4], in assay [5] and in assay [6] was inactive. In addition, the result in [7], in assay [8], in assay [9], in [10], in assay [11] and in assay [12] was inactive. Further, the call in assay [14], in assay [15] and in [16] was inactive. In addition, the results for the AC50 in assay [13] and in assay [17] were 84.3 µM (active) and 108 µM (active), respectively.
With `CCCCSP(=O)(SCCCC)SCCCC`, the result in assay [1], in assay [2], in [18], in assay [3], in assay [4] and in assay [6] was inactive. Besides, the compound was classed as inactive in assay [7], in [8], in [9], in [10], in [11] and in assay [12]. In addition, the compound was classed as inactive in [13], in assay [14], in assay [15] and in assay [16]. Also, the AC50 in assay [17] is 87.3 µM (active).
For the compound `CC[C@H](C)[C@H]1O[C@]2(C=C[C@@H]1C)C[C@@H]1C[C@@H](C/C=C(\C)[C@@H](O[C@H]3C[C@H](OC)[C@@H](O[C@H]4C[C@H](OC)[C@@H](NC)[C@H](C)O4)[C@H](C)O3)[C@@H](C)/C=C/C=C3\CO[C@@H]4[C@H](O)C(C)=C[C@@H](C(=O)O1)[C@]34O)O2`, the outcome in assay [1], in assay [18], in assay [3], in assay [20], in [6] and in assay [7] was inactive. For the same compound, the compound was called inactive in assay [9], in assay [13], in [15], in assay [16] and in [17]. In addition, the AC50 is 16.5 µM (active) in assay [2]; 26.8 µM (active) in [4]; 16.8 µM (active) in assay [19]; 17.6 µM (active) in assay [8]; 2.55 µM (active) in assay [10]; 12.6 µM (active) in [11]. Moreover, the AC50 in assay [12] is 12.7 µM (active); in assay [14], 8.64 µM (active).
`CCOP(=S)(OCC)Oc1cc(C)nc(C(C)C)n1`: the outcome in assay [1], in [2], in assay [18], in [5], in [19] and in [6] was inactive. Also, the result in assay [7], in assay [8], in [9], in [10], in assay [11] and in [12] was inactive. Also, the outcome in [13], in assay [14], in assay [15], in [16] and in assay [17] was inactive.
Turning to `CC(C)[C@H](C(=O)O[C@H](C#N)c1cccc(Oc2ccccc2)c1)c1ccc(Cl)cc1`, the call in [1], in [2], in [3], in [4], in assay [5] and in assay [6] was inactive. The compound was called inactive in assay [7], in assay [8], in [9], in [10], in assay [11] and in [12]. The result in assay [13], in assay [14], in assay [15], in assay [16] and in assay [17] was inactive.
On to `CCOC(=O)CC(SP(=O)(OC)OC)C(=O)OCC` (stereo unspecified), for which the compound was called inactive in assay [1], in [2], in [18], in assay [19], in assay [20] and in assay [6]. The compound was classed as inactive in assay [7], in assay [8], in assay [9], in assay [10], in assay [11] and in assay [12]. The outcome in assay [13], in [14], in assay [15], in assay [16] and in assay [17] was inactive.
As for `O=C(O)c1cc(Oc2ccc(C(F)(F)F)cc2Cl)ccc1[N+](=O)[O-]`, the compound was classed as inactive in assay [1], in assay [2], in assay [18], in [3], in assay [5] and in assay [20]. Further, the call in assay [6], in [7], in assay [8], in assay [9], in [10] and in [11] was inactive. Further, the compound was called inactive in assay [12], in [13], in assay [14], in assay [16] and in [17].
